Only some compounds are listed: those with a hit (about 4.6% of all), similar ones and a draw of the others.
D1 agonist: Allosteric Agonists of the Human D1 Dopamine Receptor: qHTS; 360,000 tested, 1% active; activation, % at 2 µM; D(1A) dopamine receptor (Homo sapiens), P21728; HEK293 T-REx D1 cells, calcium flux, agonist mode; note: 0% is about no effect
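Agonism was scored from calcium flux recorded over 180 s (1 read/s) after pintool compound addition, following a 10-cycle baseline. Cells were inducible force-coupled HEK293 TREx D1, plated overnight at 30 C and loaded with no-wash calcium dye.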
TRHR PAM: qHTS for Small Molecule Agonists and Allosteric Enhancers of Human TRH Receptor: Primary Screen for Enhancers | TRHR cells, fluo-8 calcium fluorescence, EC20 TRH enhancement | Thyrotropin-releasing hormone receptor (Homo sapiens), P34981 | enhancement, % at 2 µM | 360,000 tested, 0.66% active; in the data active = enhancement above about 30%; note: 0% is about no effect
Target sequence (P34981 whole entry, looked up): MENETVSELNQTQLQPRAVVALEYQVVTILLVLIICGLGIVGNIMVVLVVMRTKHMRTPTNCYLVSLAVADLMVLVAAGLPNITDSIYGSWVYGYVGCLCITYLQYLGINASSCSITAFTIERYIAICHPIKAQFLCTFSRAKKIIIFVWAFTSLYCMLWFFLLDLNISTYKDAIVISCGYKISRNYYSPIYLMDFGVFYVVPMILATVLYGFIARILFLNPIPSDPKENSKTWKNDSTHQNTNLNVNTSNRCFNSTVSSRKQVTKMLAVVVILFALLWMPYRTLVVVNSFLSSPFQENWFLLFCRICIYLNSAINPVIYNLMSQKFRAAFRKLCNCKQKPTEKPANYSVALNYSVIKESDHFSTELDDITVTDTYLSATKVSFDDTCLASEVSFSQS
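Enhancer read-out: after compound pinning and an initial kinetic agonist-mode read, an EC20 of TRH (10 nM final) was injected and fluo-8 calcium signal (Ex 480/Em 530) followed at 1 s/cycle for 100 cycles in TRHR-expressing cells.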
D1 antagonist: Antagonist of Human D 1 Dopamine Receptor: qHTS; D(1A) dopamine receptor (Homo sapiens), P21728; HEK293 TREx D1 cells, calcium flux, dopamine EC80; active compounds read low; activity change, negative = inhibition, % at 10 µM; 360,000 tested, 3.2% active; AID 504652, 2011; in the data active = activity change below about -30%; note: % is set by controls: 0 for no effect and ±100 for the full control effect
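HEK293 T-REx cells expressing inducible, force-coupled D1 receptor; no-wash Ca dye, 30–90 min RT. Cmpd → 180 s read at 1 Hz → EC80 DA → 180 s read.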
TRHR ag: qHTS for Small Molecule Agonists and Allosteric Enhancers of Human TRH Receptor: Primary Screen for Agonists. TRHR cells, calcium flux fluo-8, FDSS agonist mode. activation, % at 2 µM. Thyrotropin-releasing hormone receptor (Homo sapiens), P34981. 360,000 tested, 0.18% active; note: 0% is about no effect
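Fluo-8-loaded TRHR cells; 10 s baseline, compound added, kinetic Ca2+ fluorescence read 1/s, agonist mode.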
D1 PAM: Potentiators of Human D1 Dopamine Receptor: qHTS; HEK293 TREx D1 cells, calcium flux, dopamine EC20 potentiation; potentiation, % at 10 µM; 360,000 tested, 0.036% active; D(1A) dopamine receptor (Homo sapiens), P21728; in the data active = potentiation above about 30%; note: 0% is about no effect
Active calls of the source: *; x = no result shown. Cut-off read from the data, not from the text of the source, unless noted: active = activation above about 30%; inactive = the rest.

SMILES	D1 agonist	TRHR PAM	D1 antagonist	TRHR ag	D1 PAM
Cc1cc(C)cc(OCC(=O)Nc2nc3c(s2)CC(C(C)(C)C)CC3)c1 (configuration not stated)	8	1	-75*	-1	-1
CCOc1ccccc1C(=O)NCC(=O)Nc1ccc(-c2ccccc2)cc1	0	6	5	1	-2
O=C(NC1=NCCS1)c1cccc(S(=O)(=O)N2CCCCC2)c1	-1	21	-34*	0	-2
COc1cc(OC)c(NC(=O)C(C)n2nc(-c3ccc(C)c(C)c3)ccc2=O)cc1Cl (configuration not stated)	4	0	-4	0	1
CCc1ccc(-c2nc(CN3CCCC(C(=O)O)C3)c(C)o2)cc1 (configuration not stated)	4	5	2	0	x
CC(C)C(OC(=O)CNC(=O)c1ccccc1)C(=O)Nc1cc(C(F)(F)F)ccc1Cl (configuration not stated)	2	-6	20	1	10
COc1cc(C(=O)Nc2nnc(C3CC3)s2)ccc1OCc1c(C)noc1C	2	-1	-32*	0	-5
COc1ccc(C(=O)c2sc3nc(-c4ccc(C)cc4)cc(C(F)(F)F)c3c2N)cc1	90*	-5	-4	7	-5
COc1cccc(CN2CCN(C(=O)c3ccc(-c4ccccc4)cc3)CC2)c1OC	5	-25	-37*	-1	2
COCCNC(=O)CN(c1cc(C(F)(F)F)ccc1Cl)S(C)(=O)=O	1	-3	-3	0	-1
COC(=O)CCCC(=O)N1CCCC(C(=O)c2ccccc2SC)C1 (configuration not stated)	3	1	-20	-1	-5
O=C1CC(c2cccs2)Sc2nc3ccccc3n21 (configuration not stated)	-2	-12	-11	-1	7
Cc1nc2sc(C)c(C)n2c(=O)c1S(=O)(=O)N1CCN(c2ccccc2F)CC1	4	35*	-29	0	-5
COc1ccccc1OCC(O)CN1CCN(C(=O)c2ccccc2)CC1 (configuration not stated)	1	-3	-36*	1	1
CCn1cnnc1SCC(=O)NCC1COc2ccccc2O1 (configuration not stated)	2	8	5	0	1
CCN(CC)CCNC(=O)c1[nH]c2ccccc2c1Sc1ccc(Cl)cc1	0	7	13	0	0
O=C(CCS(=O)(=O)c1cc2c(cc1Cl)NC(=O)CO2)NCc1ccc(Cl)cc1	0	-5	4	0	-1
CCc1ccc(NCc2cccn2-c2nnc(N3CCCCCC3)s2)cc1	0	8	-31*	0	2
Cc1ccc2nc(-c3ccc(Cl)c(NC(=O)COc4ccc(C(C)C)cc4)c3)oc2c1	-1	6	11	1	-4
CC(C)(C)NC(=O)c1cnn(-c2ccccc2)c1C1CCN(C(=O)OC(C)(C)C)CC1	0	6	26	1	3
O=S(=O)(Nc1nc2ccccc2nc1Nc1ccc2c(c1)OCO2)c1ccccc1	6	14	6	2	4
CCCCNC(=S)Nc1ccc([N+](=O)[O-])cc1	19	-9	-33*	1	-6
Cc1[nH]n(C2=NCCS2)c(=O)c1N=Nc1cccc(C(F)(F)F)c1	62*	-5	5	7	-4
N#Cc1ccccc1NC(=O)CSc1nc(-c2ccccc2)cc(C(F)(F)F)c1C#N	133*	-3	15	42*	-1
CC(=O)Nc1ccc(S(=O)(=O)N2CCC(c3ccncc3)CC2)cc1	9	-1	-37*	0	0
SMILES	D1 agonist	TRHR PAM	D1 antagonist	TRHR ag	D1 PAM
CCCN(C(=O)CCOc1ccc(C(C)(C)C)cc1)c1c(N)n(Cc2ccccc2)c(=O)[nH]c1=O	3	0	-50*	0	-11
NC(=S)N/N=C/c1ncc(C(F)(F)F)cc1Cl	31*	10	3	11	-2
Cc1ncccc1C(=O)N1CCCC(CNC(=O)C2(c3ccc(Cl)cc3)CC2)C1 (configuration not stated)	0	-6	5	-1	-3
CCOc1ccc(C(=O)NCC(c2ccc3c(c2)OCO3)N2CCN(c3ccccc3F)CC2)cc1 (configuration not stated)	4	4	8	0	-5
COc1cc(CNCc2ccc(OC)cc2OC)cc(OC)c1	16	2	-12	1	7
CSc1ncccc1C(=O)NCC(c1cccs1)N1CCOCC1 (configuration not stated)	3	2	-80*	0	-3
COc1cc(C2CC(=O)OC3=C2C(=O)CC(C)(C)C3)cc(OC)c1OC (configuration not stated)	-1	33*	3	0	-1
Cc1ccccc1-c1nnn(Cc2cccc(S(=O)(=O)N3CCOCC3)c2)n1	13	4	-33*	0	-8
c1ccc(Cn2nnc3c(N4CCOCC4)ncnc32)cc1	0	1	19	0	12
Cc1cc2n(n1)CCC(=O)N2Cc1ccc(C(=O)Nc2ccc(Br)c(C)c2)cc1	4	1	-3	1	-4
CCC(C)NC(=O)Cn1c(=O)n(Cc2ccc(C(=O)NCc3ccc(C)cc3)cc2)c(=O)c2ccccc21 (configuration not stated)	8	-1	4	0	-2
CCOC(=O)N1CCC(NC(=O)C2CCN(S(=O)(=O)c3cccc4cccnc34)CC2)CC1	3	-14	-7	-1	-4
CC(C)Oc1ccc(/C=C(/NC(=O)c2ccccc2)C(=O)NC(Cc2ccccc2)C(=O)O)cc1 (configuration not stated)	2	-3	-5	0	x
COC(=O)CSCc1nc(-c2ccc(C(=O)OC)cc2)oc1C	4	2	-1	0	-1
CCCNC(=O)c1ccc(Cn2c(SCC(=O)NC(C)C)nc3ccccc3c2=O)cc1	2	8	-3	0	0
Cc1ccc(Cl)cc1N1CCN(S(=O)(=O)c2ccc3oc(=O)c4ncn(C)c4c3c2)CC1	0	-3	8	1	-3
COc1cc(OC)c(NC(=O)c2c(N3CCCC3=O)c3cc(C)ccc3n2C)cc1Cl	-2	3	-88*	0	-4
COc1cc(-c2cc(C(=O)Nc3ccc(O)cc3)c3ccccc3n2)cc(OC)c1OC	2	0	-5	0	-3
CCN(CC)S(=O)(=O)c1ccc(S(=O)(=O)N2CCN(CCC#N)CC2)cc1	2	-1	0	0	13
CC[C@@H](C)[C@@H](C(=O)Nc1ccc(C)cc1)N1Cc2ccccc2C1=O	2	3	-16	0	0
CCCn1c(=N)n(CC(=O)C(C)(C)C)c2ccccc21	9	31*	7	-1	-9
CCOc1ccc(NC(=O)CN2C(=O)CC(C)Sc3ccccc32)cc1 (configuration not stated)	1	5	-7	0	3

High-throughput results deposited in PubChem BioAssay by National Center for Advancing Translational Sciences (NCATS).
